# According to ChEMBL document CHEMBL4513216, “Probing the Open Global Health Chemical Diversity Library for Multistage-Active Starting Points for Next-Generation Antimalarials” (ACS Infect Dis, 2020):
# Out of some 69,000 compounds screened, about 8,600 (12%) showed an effect of 50% or more. Only a selection was taken, and strong results are over-represented in it overall.
# Test system: Plasmodium berghei
# Test: Screen against P. berghei liver stage (PbLuc), transformed with Luciferase, at 10uM
# Format: functional, HepG2
# Settings: tested at 10 uM
row,Structure (SMILES),INHIBITION
1,Cc1ccc(-c2nc(C(=O)N3CCN(C(=O)N(C)C)CC3)cs2)c(C)c1,-4.865%
2,CNC(=O)N1CCC2(CC1)c1ncc(-c3cccc(F)c3)n1CCN2C,63.3%
3,COc1ccc2c(c1)C(C(=O)N(C)CCCc1nccn1C)CC(=O)N2 (stereo not given),23%
4,O=C(Cn1cc(I)cn1)N1CCNC1=O,-28%
5,Cc1ccc(CN2Cc3nnn(C)c3C(COCc3ccccc3)C2)s1 (stereo not given),78.7%
6,Cc1noc(C)c1CC(=O)NCCc1cccs1,-26.9%
7,CC(C)CNC(=O)[C@H]1CCS(=O)(=O)[C@@H]2CN(Cc3cccc(Cl)c3)C[C@H]12,36.8%
8,CC(=O)c1cc(CN2CCCC23CCN(c2ccccn2)CC3)cs1,12.7%
9,Cc1nc(CCCNC(=O)c2c(F)cccc2Br)n[nH]1,39.6%
10,CC(=O)NCc1ccc(-c2ccccc2C(=O)O)cn1,-24.5%
11,NC(=O)c1cnn2c1NCC(CNC1(c3ccccc3)CCC1)C2 (stereo not given),33.7%
12,COc1ccc(-c2c(C(C)C)nn3c(=N)c(C#N)n[nH]c23)cc1,53.1%
13,Cc1ccc2c(c1)CCC2NCc1c(C)nn(C)c1N1CCOCC1 (stereo not given),33.8%
14,CC(=O)c1ccc(CNC(=O)c2cc(C#N)cn2C)nc1C,12%
15,Cc1nonc1CNC(=O)C(C)Oc1cccc(F)c1 (stereo not given),-35.5%
16,COCCN1CCC(CNC(=O)c2cc(Cl)c[nH]2)CC1,72.3%
17,O=C(O)Cc1cn2cc(C(F)(F)F)ccc2n1,7.38%
18,COc1ccc2c(ccn2CCN)c1,34.7%
19,CS(=O)(=O)N1CCc2nc(NC(=O)Nc3c(F)cccc3F)sc2C1,9.54%
20,CC(NC(=O)NCCC1=CCCCC1)c1nncn1C (stereo not given),15.7%
21,CCOCCCNC(=O)C1(C)CCC(=O)N1c1ccccc1F (stereo not given),37.4%
22,O=C(NCCCn1nc2ccccn2c1=O)NCC(C1CC1)C1CC1,-20%
23,c1ccc(N2CCCC3(CCN(Cc4ccsc4)C3)C2)nc1 (stereo not given),37.1%
24,Cc1nc(CN2CCN(Cc3ccoc3)Cc3cccnc32)cs1,21.6%
25,O=C(COc1ccc(Cl)cc1)N1CCOCC1c1ncon1 (stereo not given),55.4%
26,Cc1cc(C(=O)N2CCn3cc(CN4CCCCC4)nc3C2)no1,17.1%
27,Cc1cc(C)nc(NC(=O)C(C)Oc2ccc3c(c2)OCO3)n1 (stereo not given),48.5%

row,Structure (SMILES),INHIBITION
1,COc1ccc(Cn2c(CCc3c(C)n[nH]c3C)n[nH]c2=O)cc1,-5.08%
2,COC1CCCN(C(=O)NCC(C)(C)SC)C1 (stereo not given),32%
3,Cc1cnccc1CNCc1ccc(OC23CCCN(CC2)C3)cc1 (stereo not given),21.525%
4,CCc1ccc(S(=O)(=O)NCCOc2ccc3nnc(C)n3n2)s1,31%
5,CC(C)(C)C(O)CN1CCN(C(=O)c2cccc3[nH]ncc23)CC1 (stereo not given),69.8%
6,COC(=O)c1ccccc1C(=O)N(CCN(C)C)Cc1sccc1C,8.03%
7,Cc1cc2c(=O)n3c(nc2s1)CCN(C(=O)c1cnn(C)c1)CC3,-11.7%
8,COc1cc(CN2CC(=O)N(c3ccc(C)cc3)CC2C)cc(OC)c1 (stereo not given),46.6%
9,O=C(C1=CC2(CCN(CCO)CC2)c2ccccc21)N1CCCC1,13.6%
10,CNC(=O)N1CCc2cc(C(=O)NCC3CC3)c(NC(C)C)nc2CC1,-114%
11,CC(NCc1cc(O)c2cccc(F)c2n1)c1ccc(S(C)(=O)=O)cc1 (stereo not given),15.1%
12,O=C(CC1CCc2ccccc21)N1CCC(O)(c2cccnc2)CC1 (stereo not given),6.83%
13,Cc1cc(Cc2ccccc2)cc(C2CCCNC2)n1 (stereo not given),28.5%
14,COCCn1ccnc1-c1cc(CN2CCCCC2)cs1,8.51%
15,Cc1cccc2nc(CNC(=O)N3CCC(OCC4CC4)CC3)cn12,51.2%
16,CC(=O)N1CCc2nc(C3CCN(C(=O)c4ccccc4)C3)ncc2C1 (stereo not given),-29.8%
17,CC(C)(N)C(=O)N1CCCC1c1cncc(Oc2ccc(F)cc2)n1 (stereo not given),31.1%
18,COc1nccnc1-c1cc(NC2CCCC2)nc2[nH]ccc12,60%
19,Cc1cccc(CN2CC[C@@H]3[C@@H](CO[C@H]3CNc3ncccn3)C2)n1,18.4%
20,CC(C)c1n[nH]c(C2CN(C(=O)c3cc(C4CC4)[nH]n3)CCO2)n1 (stereo not given),-20.2%
21,CCCn1nccc1NC(=O)CN1CCc2c(nc(C(C)C)n2C)C1,12.7%
22,O=C(c1ccccc1)N1CC2(CCNC2)OCc2ccccc21 (stereo not given),-0.621%
23,CCCc1nc(NC2(COC)CCCC2)c2cnn(C)c2n1,22.6%
24,COCC1CN(CCOc2ccc(Cl)cc2)Cc2c1cnn2C (stereo not given),53.9%
25,Cn1ccnc1C(=O)N1CCC2(CCN2CC2CC2)C1 (stereo not given),13.7%
26,CC(C)NCC1OCCc2cn(C)nc21 (stereo not given),55.5%
27,CCOC(C)c1nccn1Cc1cc(C)on1 (stereo not given),26.4%

row,Structure (SMILES),INHIBITION
1,COCCN(Cc1ccoc1)C(=O)c1ccccc1OC,28.4%
2,COC(=O)N1CCN(Cc2ccccc2C(C)(C)C#N)CC1,39.2%
3,CCc1ccc(C(=O)N2CCCC2c2nnc3n2CCCCC3)o1 (stereo not given),57.7%
4,O=C(CN1CCOC(Cn2cccn2)C1)NCc1ccccn1 (stereo not given),11.2%
5,Cn1c(=O)oc2ccc(Nc3ncc(C#N)cc3Cl)cc21,42.1%
6,COc1cc2nc(NCc3scnc3C)nc(N)c2cc1OC,45%
7,CC(Cn1ccnc1)NC(=O)NCCN1CCCCCC1=O (stereo not given),5.29%
8,Cn1ccnc(Sc2ccccc2)c1=O,-4.13%
9,Cn1c(N2CCOCC2)nc2cc(C(=O)N3CCCOCC3)ccc21,-24.6%
10,CC(CCN1CCOCC1)NC(=O)c1cccc(C(F)(F)F)c1F (stereo not given),35%
11,Cc1cc(=O)n(CCNS(=O)(=O)c2ccccc2)cn1,31.3%
12,CCCOc1cc(CNC(=O)Nc2ccc(C)cc2)ccn1,-14.5%
13,CCCN1CCC(Cc2noc(-c3cc4cccnc4nc3C)n2)CC1,12.9%
14,COc1ccc2cc(CNCc3c(C)nn(C)c3N(C)C)ccc2c1,53%
15,Cc1[nH]ccc1C(=O)Nc1cccc(CN2CCC(CO)CC2)c1,25.3%
16,Cc1ccc(CN2CCC3(CC2)CN(c2cnn(C)c2)C(=O)CO3)o1,-2.17%
17,Cc1cccc(OCCC(=O)N(C)CCC#N)c1C,-33.2%
18,Cc1cnn(CC2CCCN2CC(=O)Nc2cc(C)no2)c1 (stereo not given),-0.219%
19,CC(C)c1cc(C(=O)N2CCOCC2CC(=O)c2ccco2)nn1C (stereo not given),-4.35%
20,Cc1ccc(-c2cc(C(=O)N(C)Cc3noc4c3CCCC4)[nH]n2)o1,34.5%
21,O=C(C1CCCC1)N1CCC(c2ncc3c(n2)CCNC3)C1 (stereo not given),-32.2%
22,Cc1cc(C)n(CC2CCCCN2C(=O)c2ccc3nncn3c2)n1 (stereo not given),5.97%
23,CCn1cc(NS(=O)(=O)c2ccc(F)cc2)c(C(=O)NCC(C)C)n1,22%
24,Cc1cccc(NS(=O)(=O)c2cnn(C)c2)c1C#N,18.9%
25,CO[C@@H]1CC[C@@H](NC(=O)c2ccc(OCCN3CCCC3)cc2)[C@H]1O,34.25%
26,COC(C)(C)C(=O)NCC1CCN(Cc2cc3ccccc3[nH]2)C1 (stereo not given),40.8%
27,Clc1ccc(CNc2ccc(Cl)cn2)cc1,-151%

row,Structure (SMILES),INHIBITION
1,NC(=O)CN1CCN(C(=O)c2cc(Cl)cc3cccnc23)CC1,13.4%
2,COC(=O)c1ccc2c(-c3ccnc(N[C@@H](C)CO)n3)c[nH]c2c1,18.9%
3,CC1CCN(CCCNS(=O)(=O)c2cc(F)cc(F)c2)CC1,51.4%
4,CCC(CN1CCCC1)NC(=O)C1(c2cccc(F)c2)CC1 (stereo not given),53.65%
5,CC1CCC(C(=O)N2CCC(n3cc(C4(O)CCCC4)nn3)CC2)CC1 (stereo not given),47.4%
6,Cc1nc[nH]c1CN1C[C@H]2CC[C@@H](C1)N(C(=O)CCc1cnn(C)c1)C2,40.1%
7,CNC(=O)COc1ccc(CNc2c(Cl)cccc2C#N)cc1,60.1%
8,COc1cc(C(=O)N2CCC(O)(CN3CCOCC3)C(C)(C)C2)ccn1 (stereo not given),7.93%
9,O=C(NCc1ccc2c(c1)OCO2)[C@@H]1C=CCN1c1ncccn1,-0.232%
10,Cc1ccc(C(=O)N2CCc3c(CNS(C)(=O)=O)cncc3C2)o1,-3.83%
11,O=C(NCCc1c[nH]cn1)c1ccc2c(c1)C(=O)N(C1CCCC1)C2=O,36.6%
12,c1cc(-c2nc3c(c(NCCc4c[nH]cn4)n2)CCNCC3)ccn1,5.41%
13,CC(=O)Nc1ncc(S(=O)(=O)Nc2ccccc2)s1,40.8%
14,CN1CCOC(CNCCOc2ccc(C#N)cc2)C1 (stereo not given),71.1%
15,Cn1ccc(C(=O)N2CCC(Cc3cnc4[nH]ccc4c3)C2)n1 (stereo not given),-77.5%
16,COc1ccc(C)cc1C1(CNc2cncc(Cl)n2)CCOCC1,-60.3%
17,Cc1nonc1C(=O)N1CCCC(c2ncncc2-c2ccncc2)C1 (stereo not given),42.1%
18,COC(=O)NCC(=O)N1CCCn2nc(CN3CC[C@H](F)C3)cc2C1,59.1%
19,Cc1cc(NC(=O)NCc2cccnc2OC2CCCC2)n(C)n1,50.3%
20,Cc1cc(CN2CCN(C(=O)NCc3ccoc3)CC2)no1,-7.35%
21,CCCS(=O)(=O)N1CCC(NCc2c(C)nn(C)c2OC)CC1,-10.9%
22,C=Cn1cc(CN2CCN(CC3(c4ccccc4)CC3)CC2)c(C)n1,26.57%
23,Fc1cnc(N2CCn3c(CN4CCCC4)nnc3C2)nc1,57.9%
24,COCCNC(=O)CCN1C(=O)CC2(CCCC2)C1=O,29%
